Measurements reported in PubChem BioAssay (EPA / NIEHS).
Activity calls are given as the source filed them. Rule for the calls: active = hit-call score of the fitted dose curve at least 0.9, where 1 is the maximum; inactive = score below 0.9.

Assay: CCTE_Shafer_MEA_acute_burst_number: CCTE's Neural Acute Assay for Single-Electrode Bursts, Shafer Lab (AID 2284013)
Description: CCTE_Shafer_MEA_acute assay is conducted using Axion Biosystems 48 well microelectrode array (MEA) plates and Maestro recording system. Each well of the MEA plate contains a grid of 16 microelectrodes embedded in the culture surface. Electrically active cells, such as neurons, can be cultured over the electrodes, and electrical activity in these cells can be recorded extracellularly. The spontaneous firing of neurons is captured from each electrode on a microsecond timescale providing both temporally and spatially precise data. […] The CCTE_Shafer_MEA_acute assay uses primary cultures of rat cortical neurons. As these cultures mature over time, neural networks develop functional activity and form cohesive networks in which electrical activity can be highly coordinated. Baseline 40-minute recordings are made on days post-plating 13 or 15, followed by a secondary 40-minute recording after chemical exposure.CCTE_Shafer_MEA_acute_burst_number is a component of the CCTE_Shafer_MEA_acute assay. It measures the total number of single-electrode bursts (temporally-clustered groups of action potential firing) during a recording in a microelectrode array (MEA) using Axion Biosystems Maestro 768 channel amplifier with the AxIS adaptive spike detector. The recordings before and after chemical treatment are used to calculate a percent change in the burst number in each well.Data from the assay component CCTE_Shafer_MEA_acute_burst_number was analyzed into 1 assay endpoint. This assay endpoint, CCTE_Shafer_MEA_acute_burst_number, was analyzed in the negative analysis fitting direction relative to DMSO as the negative control and baseline of activity. Using a type of functional reporter, gain or loss-of-signal activity can be used to understand electrical activity.
Spontaneous activity in the cortical cultures was recorded using an Axion Biosystems Maestro 768 channel amplifier and Axion Integrated Studios (AxIS) v1.8 (or later) software. The amplifier recorded from all channels simultaneously (gain = 1200 x; sampling rate = 12.5 kHz/channel): raw signals were filtered with a Butterworth band-pass filter (300-5000 Hz), which filters out slower local field potentials leaving only fast potentials, i.e., "spikes", arising from extracellular currents associated with action potentials (Pine 2006; Wheeler and Nam 2011). On-line spike detection of filtered signals was conducted with the AxIS adaptive spike detector, using a threshold of 8x the root mean squared (rms) noise on each channel. Any electrodes with rms noise levels greater than 5 uV were grounded (e.g., no data were recorded). Once grounded, an electrode was grounded for the duration of the experiment. All recordings were conducted at 37 C. Wells were deemed usable if on the day of the exposure >/= 10 electrodes were active (defined as >/= 5 spikes/min). On DIV 13 or 15, a minimum of three wells from one cortical culture preparation were treated with each compound (0.03-40 uM). Prior to recording baseline activity, each mwMEA plate was placed in the Maestro at 37 C and allowed to sit for 20 min while firing rates stabilized. Baseline activity (40 min) was recorded before the addition of each compound. An additional 40 min of spontaneous activity was recorded in the presence of each compound. Changes in network parameters relative to baseline were assessed following compound treatment.

Row | Structure (SMILES) | outcome | AC50
1 | CN(C)C(=N)N=C(N)N | inactive | 
2 | CCCCCCCCC=O | inactive | 
3 | Cc1cc(C2(c3cc(C)c(O)cc3C)OS(=O)(=O)c3ccccc32)c(C)cc1O |  | 148 nM (active)
4 | C=C[Si](OCC)(OCC)OCC | inactive | 
5 | CC(=O)[C@H]1CC[C@H]2[C@@H]3CC=C4C[C@@H](O)CC[C@]4(C)[C@H]3CC[C@]12C |  | 14.4 nM (active)
6 | C[C@H]1C[C@@H]2[C@H]([C@@H](O)C[C@@]3(C)[C@H]2CC[C@]3(O)C(=O)CO)[C@@]2(C)C=CC(=O)C=C12 |  | 3 nM (active)
7 | Nc1cc([N+](=O)[O-])ccc1O | inactive | 
8 | COc1cc(C=O)ccc1OC(=O)C(C)C | inactive | 
9 | NCCNCCN | inactive | 
10 | OC[C@H]1O[C@H](O[C@]2(CCl)O[C@H](CCl)[C@@H](O)[C@@H]2O)[C@H](O)[C@@H](O)[C@H]1Cl | inactive | 
11 | CC(=O)OCCC(C)CC(C)(C)C (stereo unspecified) | inactive | 
12 | CC[Si](OC(C)=O)(OC(C)=O)OC(C)=O |  | 429 nM (active)
13 | CCC(=O)OCc1ccccc1 | inactive | 
14 | CC(C)(COC(=O)c1ccccc1)COC(=O)c1ccccc1 | inactive | 
15 | C=CCOC(=O)CCC1CCCCC1 | inactive | 
16 | OC1OC[C@@H](O)[C@H](O)[C@H]1O (stereo partly specified) | inactive | 
